Results filed as inconclusive are left out. Calls come from the whole dose curve; as a rule, active = well fitted activation curve with a large enough effect; inconclusive = small, poorly fitted or top-dose-only effect; inactive = flat fitted curve, though single readings scatter.
Assay: qHTS for Inhibitors of Cell Surface uPA Generation: Confirmatory Assay for Cherry-picked Compounds; note: 0% is about no effect
Details: cell surface uPA activity generation, qHTS confirmation; series mostly up to 115 µM; inhibition: at the top concentration
Method in brief: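 RAW 264.7 cells at 4000/well, incubated overnight, then treated with compounds. After 24 h at 37 C, viability was read by ATPlite luminescence. An increase in signal indicates blocked uPA-dependent LF entry.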

inhibition, inactive:
O=C(COC(=O)c1cccc([N+](=O)[O-])c1)NNC(=O)c1cccs1 0.429%, CC1(C)Oc2ccc3ccc(=O)oc3c2[C@@H](O)[C@H]1O -1.76%, COc1ccc(CCNC(=O)COC(=O)CNS(=O)(=O)c2ccc(SC)c([N+](=O)[O-])c2)cc1 0.698%, CCOc1cc(/C=C(\C#N)C(=O)NCc2cccnc2)ccc1O -2.42%, Cc1ccccc1C(=O)Nc1ccccc1N1CCCCC1 0.132%, O=C1NC(CCc2ccccc2)C(=O)N1Cc1ccccc1Cl (stereo not drawn) 5%, O=C(Nc1cccc(C2=NCCN2)c1)Nc1cccc(C2=NCCN2)c1 -3.27%, COC(=O)[C@H](CC(C)C)N(Cc1ccccc1)S(=O)(=O)N(Cc1ccc(OC)cc1)[C@@H](CC(C)C)C(=O)OC 0.302%, COc1ccc(C(=O)CC(=O)C(=O)Nc2ccccc2)cc1 -3.21%, COc1ccc(C(c2sc3nc(C)nn3c2O)N2CCC(C(N)=O)CC2)cc1OC (stereo not drawn) -3.21%, COc1ccc(C(=O)OCC(=O)N(C)C2CCS(=O)(=O)C2)cc1S(=O)(=O)N(C)Cc1ccccc1 (stereo not drawn) 0.424%, CCC(C(=O)NCc1ccc(C)cc1)c1ccccc1 (stereo not drawn) 1.34%, Cc1ccc(S(=O)(=O)Nc2nc(C)cc(N/N=C/c3ccc(O)cc3)n2)cc1 -3.07%, COc1ccccc1NC(=O)COc1ccc(C(=O)NCc2ccccc2)cc1OC -0.346%, O=C(O)CSc1nnc(COc2ccccc2)n1-c1ccccc1 -1.25%, CCOC(=O)C1(CCOc2ccccc2)CCN(Cc2ccc(O)c(OC)c2)CC1 -3.27%, Cc1ccc2[nH]c(CN3CCN(C)C(CCO)C3)c(C)c2c1 (stereo not drawn) 7.04%, COc1cc(/C=C(/C#N)C(=O)Nc2ccccc2)ccc1OCc1ccc(C(=O)O)cc1 -0.128%, CCc1cc(CC)c(/C=N/NC(N)=O)c(CC)c1 -1.12%, CCCOc1ccc(CC2CCC(=O)NC2=O)cc1 (stereo not drawn) -2.42%, O=C(NCC1CCCO1)c1c(O)c2cccc3c2n(c1=O)CCC3 (stereo not drawn) -3.48%, O=C(O)CNS(=O)(=O)c1ccc2c(c1)Cc1cc(S(=O)(=O)NCC(=O)O)ccc1-2 1.16%, COc1ccc(S(=O)(=O)c2c(O)c3ccc(C(=O)Nc4ccccc4)cc3[nH]c2=O)cc1 -2.77%, COCCn1nnnc1C(C(C)C)N1CCCC(C)C1 (stereo not drawn) 1.8%, COc1ccc([C@H]2CC(=O)C=C(c3ccc(CNC(=O)OC(C)(C)C)cc3)C2)cc1 -2.37%, COc1ccc(-c2sc3ccccc3c2C#CCO)cc1 -2.84%, Cc1ccccc1C(=O)NCC(=O)Nc1ccc(C)c(S(=O)(=O)N2CCCCCC2)c1 -3.15%, COC(C[C@H](O)[C@H](C)[C@@H](O)COCc1ccccc1)OC -2.54%, C=CCOC(=O)C1=C(C)NC(C)=C(C(=O)OCC=C)C1c1cn(-c2ccccc2)nc1-c1ccco1 2.24%, CCN(CC)CCCn1c2c(c(SCC(=O)Nc3cccc4ccccc34)nc1=O)CCC2 -3.24%, CC(C)(C)S(=O)(=O)N1C[C@H]2CC/C=C\C/C(c3ccccc3)=C\2[C@@H]1CCO -0.435%, Cc1cccc(NC(=O)C2CCCN(S(=O)(=O)c3ccc4[nH]c(=O)ccc4c3)C2)c1 (stereo not drawn) -1.87%, O=C(O)c1ccccc1/C=N/NC(=S)NC1CCCCC1 0.423%, CCOC(=O)C(CC)n1cnc2c(nnn2-c2ccccc2)c1=O (stereo not drawn) 0.0418%, Cc1ccc(-c2cc(C(=O)NCC3CCCO3)no2)cc1 (stereo not drawn) -3.36%, COc1ccccc1CNC(=O)CCCn1nc(C)c2c(C)n(-c3ccccc3)nc2c1=O -2.78%, Cn1cccc1Cc1nnc(SCC(=O)Nc2ccc3c(c2)OCCO3)n1-c1ccc(F)cc1 -1.98%, CCC(C)NC(=O)c1ccc2nc(-c3ccc(OC)c(OC)c3)c(-c3ccc(OC)c(OC)c3)nc2c1 (stereo not drawn) -3.49%
